Values joined by “and” are separate entries in the source; they are usually repeats but may differ in a detail not shown here. Equal values may be shown once. Records with an inconclusive call do not appear. Some structures have more than one record in an assay (separate samples or runs), and their calls can disagree. Active and inactive are the calls of the source. Unless noted, the call rests on the fitted dose curve.

From PubChem BioAssay (Tox21) come the findings set out here.

Assay [1] can be described thus: qHTS assay to identify small molecule antagonists of the sonic hedgehog signaling (Shh) pathway (AID 1259369). Further: nearly all actives have a fitted effect of over 45% in size. Further: potency means the concentration at half of the fitted maximal effect. Summed up:
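Inhibition of Shh signalling is measured as reduced Gli1-response-element firefly luciferase output in an NIH/3T3-derived stable reporter clone stimulated with conditioned medium for 24hr.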
Background: In qHTS, concentration-response curves come from the screen itself.

Assay [2] in a line: qHTS assay to identify small molecule antagonists of the estrogen receptor beta (ER-beta) signaling pathway - cell viability counter screen (AID 1259382; active means well fitted curve in the direction sought with a large enough effect in the repeat runs; an effect the other way counts as inactive or inconclusive; further: nearly all actives have a fitted effect of over 55% in size; further: potency means the concentration at half of the fitted maximal effect; on activity change, negative = cytotoxicity: series mostly up to about 92 µM). Summed up: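 Following a 6 hr plating period, HEK293T cells carrying a UAS-driven beta-lactamase reporter under ER-beta control received compounds and 1nM E2 (final). After 16 hr at 37C and 2 hr substrate loading, CellTiter-Glo luminescence indicated viability.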

The nature of assay [3]: qHTS assay to identify small molecule agonists or antagonists of the thyroid stimulating hormone receptor (TSHR) signaling pathway - wild type cell line counter screen (AID 1259384). In short, it runs like this: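 Wild-type HEK293 cells were plated 18 h at 37 C/5% CO2, pin-dosed with compound plus Ro20-1724 medium, held 30 min at room temperature, then given cAMP-d2 and anti-cAMP-cryptate; fluorescence was read after 1 h. Fifteen concentrations, triplicate.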

Assay [4] deals with Thyrotropin receptor (Homo sapiens) (UniProt P16473). The assay can be described thus: qHTS assay to identify small molecule antagonists of the thyroid stimulating hormone receptor (TSHR) signaling pathway (AID 1259385). Further: nearly all actives have a fitted effect of over 20% in size. In short, it runs like this:
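TSHR-HEK293 cells were plated and held 18 h at 37C/5% CO2, then given compound plus Ro20-1724 and stimulated with TSH at 1.5 ng/mL final. After 30 min at room temperature, cAMP was detected with cAMP-d2/anti-cAMP-cryptate (1 h) by fluorescence.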

Assay [5] is described as follows: qHTS assay to identify small molecule agonists of the androgen receptor (AR) signaling pathway in the presence of an antagonist - cell viability counter screen (AID 1259379; active means well fitted curve in the direction sought with a large enough effect in the repeat runs; an effect the other way counts as inactive or inconclusive;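 further: MDA-kb2 human breast cancer cells carrying an MMTV luciferase reporter; series mostly up to about 92 µM; nearly all actives have a fitted effect of over 25% in size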). Summed up:
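Fluorescence from CellTiter-Fluor, added after 15 hr and read 1 hr later, gave cell viability. Cells were MDA-kb2 exposed to compounds (15 concentrations) in the presence of 3.0uM nilutamide at 37C, 0% CO2.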

Assay [6] can be described thus: qHTS assay to identify small molecule agonists of the estrogen receptor beta (ER-beta) signaling pathway - cell viability counter screen (AID 1259380; active means well fitted curve in the direction sought with a large enough effect in the repeat runs; an effect the other way counts as inactive or inconclusive; further: nearly all actives have a fitted effect of over 30% in size; further: potency means the concentration at half of the fitted maximal effect). In short, it runs like this: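 Same-well viability counter screen. Cells: ER-beta-UAS-bla HEK293T, plated 6 hr before compound, in 2% charcoal-stripped FBS. Compound exposure 16 hr, 37C; viability by CellTiter-Glo luminescence after 30 min at room temperature.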

Assay [7] deals with Estrogen receptor (Homo sapiens) (UniProt P03372). The assay can be described thus: qHTS assay to identify small molecule agonists of the estrogen receptor alpha (ER-alpha) signaling pathway in the presence of an antagonist (AID 1259383). Further: nearly all actives have a fitted effect of over 15% in size. Further: potency means the concentration at half of the fitted maximal effect. On activation: top concentration of the series differs between compounds. In short, it runs like this:
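Cells are hormone-deprived for 5 days (charcoal-stripped FBS, no phenol red), plated for 24hr, spiked with 10.0nM ICI-182,780, then dosed at 15 concentrations. After 22hr at 37C, ONE-Glo luminescence reports ERE-luciferase activity.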

For assay [8], the target named is Estrogen receptor beta (Homo sapiens) (UniProt Q92731). The assay can be described thus: qHTS assay to identify small molecule agonists of the estrogen receptor beta (ER-beta) signaling pathway (AID 1259377; active means well fitted activation curve with a large enough effect in the signal ratio in the repeat runs, not every such curve was filed as active; the % refers to the signal ratio). In short, it runs like this: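 ER-beta-UAS-bla HEK293T cells in medium with 2% charcoal-stripped FBS were exposed to compounds for 16 h at 37C. Beta-lactamase reporter activity was read as fluorescence after 2 h with LiveBLAzer B/G FRET substrate at room temperature.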

The target is the same in assay [9]. The assay can be described thus: qHTS assay to identify small molecule antagonists of the estrogen receptor beta (ER-beta) signaling pathway (AID 1259378; active means well fitted inhibition curve with a large enough effect in the signal ratio in the repeat runs, not every such curve was filed as active; the % refers to the signal ratio). Summed up:
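ER-beta-UAS-bla HEK293T (GripTite) cells in 2% charcoal-stripped FBS medium were preincubated 6 hr at 37C, dosed with compound, then stimulated with 1 nM E2 (final) for 16 hr; beta-lactamase reporter read by B/G FRET fluorescence after 2 hr substrate loading.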

The target in assay [10] is Androgen receptor (Homo sapiens) (UniProt P10275). The assay can be described thus: qHTS assay to identify small molecule agonists of the androgen receptor (AR) signaling pathway in the presence of an antagonist (AID 1259381). Further: nearly all actives have a fitted effect of over 15% in size. In short, it runs like this:
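Cells are MDA-kb2 (human breast carcinoma, MMTV-luc, AR/GR responsive). Nilutamide is present at 3.0uM final throughout; compounds are added at 15 concentrations and incubated 16hr at 37C before ONE-Glo luminescence detection.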
On the % scale 0 is the no-effect control and ±100 the full control effect.

Sequence of Thyrotropin receptor (Homo sapiens) (P16473 whole entry, looked up): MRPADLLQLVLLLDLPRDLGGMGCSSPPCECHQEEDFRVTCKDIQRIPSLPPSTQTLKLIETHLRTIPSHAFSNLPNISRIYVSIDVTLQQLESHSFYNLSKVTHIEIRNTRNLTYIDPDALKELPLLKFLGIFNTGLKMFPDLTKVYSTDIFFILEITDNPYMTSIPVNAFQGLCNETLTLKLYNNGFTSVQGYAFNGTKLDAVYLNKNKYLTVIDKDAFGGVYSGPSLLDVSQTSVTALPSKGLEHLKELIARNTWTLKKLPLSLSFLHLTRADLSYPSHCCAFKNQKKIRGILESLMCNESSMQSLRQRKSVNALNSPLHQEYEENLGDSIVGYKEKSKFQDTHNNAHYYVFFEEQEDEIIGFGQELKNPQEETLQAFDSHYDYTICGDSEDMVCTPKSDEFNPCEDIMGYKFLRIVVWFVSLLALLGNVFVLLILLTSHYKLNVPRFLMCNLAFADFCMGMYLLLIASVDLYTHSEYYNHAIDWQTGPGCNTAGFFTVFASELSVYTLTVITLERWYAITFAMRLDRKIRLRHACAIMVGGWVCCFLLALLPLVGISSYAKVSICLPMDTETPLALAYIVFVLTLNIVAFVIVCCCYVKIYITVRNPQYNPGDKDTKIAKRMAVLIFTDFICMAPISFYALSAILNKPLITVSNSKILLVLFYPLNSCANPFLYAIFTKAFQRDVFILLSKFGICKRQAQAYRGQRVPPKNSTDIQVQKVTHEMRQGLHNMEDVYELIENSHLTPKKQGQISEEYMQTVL
Sequence of Androgen receptor (Homo sapiens) (P10275 whole entry, looked up): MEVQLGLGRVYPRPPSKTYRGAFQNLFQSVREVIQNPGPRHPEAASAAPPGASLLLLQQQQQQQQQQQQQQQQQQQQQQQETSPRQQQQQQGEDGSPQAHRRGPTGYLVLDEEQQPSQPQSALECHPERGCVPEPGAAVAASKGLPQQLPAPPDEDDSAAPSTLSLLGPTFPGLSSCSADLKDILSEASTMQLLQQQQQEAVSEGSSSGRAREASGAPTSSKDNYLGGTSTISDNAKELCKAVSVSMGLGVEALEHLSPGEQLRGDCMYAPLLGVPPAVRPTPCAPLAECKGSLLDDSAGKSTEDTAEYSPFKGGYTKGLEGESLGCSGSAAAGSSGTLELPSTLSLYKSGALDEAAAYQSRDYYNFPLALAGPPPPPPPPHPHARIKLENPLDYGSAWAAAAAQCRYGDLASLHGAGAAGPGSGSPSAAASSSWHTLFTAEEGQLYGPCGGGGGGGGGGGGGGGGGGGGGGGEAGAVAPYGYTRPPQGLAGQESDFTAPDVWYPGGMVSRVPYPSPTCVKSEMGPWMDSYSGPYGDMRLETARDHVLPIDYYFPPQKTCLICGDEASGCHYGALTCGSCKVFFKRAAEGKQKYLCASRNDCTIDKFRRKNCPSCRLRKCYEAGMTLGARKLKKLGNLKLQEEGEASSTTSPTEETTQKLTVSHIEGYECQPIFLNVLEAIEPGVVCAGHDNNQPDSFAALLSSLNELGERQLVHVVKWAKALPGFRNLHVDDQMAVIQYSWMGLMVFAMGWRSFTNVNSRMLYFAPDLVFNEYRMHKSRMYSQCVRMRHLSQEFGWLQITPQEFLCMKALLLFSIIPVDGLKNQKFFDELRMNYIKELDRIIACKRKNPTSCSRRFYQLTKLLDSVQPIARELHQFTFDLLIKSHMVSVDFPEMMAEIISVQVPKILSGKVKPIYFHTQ
Sequence of Estrogen receptor (Homo sapiens) (P03372 whole entry, looked up): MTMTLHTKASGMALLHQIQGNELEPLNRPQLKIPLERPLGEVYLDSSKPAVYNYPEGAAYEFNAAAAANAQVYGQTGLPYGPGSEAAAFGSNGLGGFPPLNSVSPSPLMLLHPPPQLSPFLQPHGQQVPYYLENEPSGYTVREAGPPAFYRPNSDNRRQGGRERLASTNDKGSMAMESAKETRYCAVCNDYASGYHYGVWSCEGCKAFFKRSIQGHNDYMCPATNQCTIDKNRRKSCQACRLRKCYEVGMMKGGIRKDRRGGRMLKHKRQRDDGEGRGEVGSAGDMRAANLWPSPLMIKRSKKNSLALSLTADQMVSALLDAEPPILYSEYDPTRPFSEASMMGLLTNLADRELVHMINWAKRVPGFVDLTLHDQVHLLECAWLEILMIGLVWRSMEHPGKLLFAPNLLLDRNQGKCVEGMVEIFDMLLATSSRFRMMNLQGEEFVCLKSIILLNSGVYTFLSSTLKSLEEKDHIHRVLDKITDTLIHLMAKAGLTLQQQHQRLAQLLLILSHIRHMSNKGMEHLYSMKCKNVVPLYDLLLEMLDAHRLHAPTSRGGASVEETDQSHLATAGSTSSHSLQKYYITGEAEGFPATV
Sequence of Estrogen receptor beta (Homo sapiens) (Q92731 whole entry, looked up): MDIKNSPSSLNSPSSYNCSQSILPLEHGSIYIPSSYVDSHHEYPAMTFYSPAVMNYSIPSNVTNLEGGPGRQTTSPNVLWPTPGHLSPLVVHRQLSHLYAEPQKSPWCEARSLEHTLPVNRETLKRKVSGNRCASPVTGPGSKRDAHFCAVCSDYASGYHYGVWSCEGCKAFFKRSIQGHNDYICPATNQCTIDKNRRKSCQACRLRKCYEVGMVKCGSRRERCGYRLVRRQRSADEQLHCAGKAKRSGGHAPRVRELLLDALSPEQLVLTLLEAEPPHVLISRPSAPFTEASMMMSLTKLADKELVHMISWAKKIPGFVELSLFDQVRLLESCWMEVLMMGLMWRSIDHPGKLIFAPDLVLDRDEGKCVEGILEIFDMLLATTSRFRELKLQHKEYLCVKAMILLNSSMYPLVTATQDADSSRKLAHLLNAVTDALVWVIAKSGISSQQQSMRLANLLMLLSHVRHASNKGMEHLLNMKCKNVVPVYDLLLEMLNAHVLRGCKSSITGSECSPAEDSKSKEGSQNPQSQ

As to `Nc1nc2c(ncn2COCCO)c(=O)[nH]1`, the Potency entry in [1], in assay [2] and in assay [4] was “inactive” each time. In addition, the call in assay [3] was inactive.
In the case of `O=C(O)CN(CCN(CC(=O)O)CC(=O)O)CC(=O)O`, the results for the activity change, negative = inhibition in [1] and in assay [4] were 12.7% [at 3.27 µM] (inactive) and 1.34% [at 3.27 µM] (inactive), respectively. In addition, the results for the activity change, negative = cytotoxicity in [5] and in assay [6] were -0.833% [at 3.27 µM] (inactive) and 0.439% [at 3.32 µM] (inactive), respectively. For the same compound, the cAMP activity change in [3] is -0.412% [at 3.27 µM] (inactive).
Take `COc1cc(S(=O)(=O)O)c(C)cc1N=Nc1c(O)ccc2cc(S(=O)(=O)O)ccc12`: the Potency entry in assay [1], in [6], in assay [2] and in assay [7] was “inactive” in each case.
As to `CCC(C)n1ncn(-c2ccc(N3CCN(c4ccc(OC[C@H]5CO[C@](Cn6cncn6)(c6ccc(Cl)cc6Cl)O5)cc4)CC3)cc2)c1=O` (some centres not stated), the Potency in [1] is 1.68 µM (active). The Potency result in assay [5], in assay [2], in [7] and in [4] was “inactive” throughout. In assay [3], the call was inactive.
As for `C=CCCC(=O)/C=C/C1C(C)=CCCC1(C)C` (configuration not stated), the Potency entry in assay [8], in assay [9], in [5], in assay [6] and in assay [2] was “inactive” each time.
In the case of `OC[C@H]1O[C@H](O[C@H]2O[C@H](CO)[C@@H](O)[C@H](O)[C@H]2O)[C@H](O)[C@@H](O)[C@@H]1O`, the Potency entry in assay [1], in assay [5] and in assay [4] was “inactive” in each case. Besides, the result in [10] and in [3] was inactive.
In the case of `CC1=CCC(=C(C)C)CC1`, the Potency result in [1], in assay [6], in assay [2] and in assay [7] was “inactive” each time.
On to `CCOc1ccc2ccccc2c1C(=O)N[C@@H]1C(=O)N2[C@@H]1SC(C)(C)[C@@H]2C(=O)O`, for which the Potency result in [1], in [5], in assay [2], in assay [7] and in [4] was “inactive” throughout. Also, the outcome in assay [10] and in assay [3] was inactive.
In the case of `CC(=O)c1ccc(C(C)=O)cc1`, the Potency entry in assay [8], in [9], in assay [5], in assay [6], in assay [2] and in assay [4] was “inactive” each time. Besides, the outcome in assay [10] and in [3] was inactive.
`CCN(CCN)c1cccc(C)c1`: the Potency in [1] was 7.77 µM (active). Moreover, the Potency entry in assay [5], in [7] and in assay [4] was “inactive” each time. In assay [3], the call was inactive.
Take `CCC(COC(=O)CCS)(COC(=O)CCS)COC(=O)CCS`: the Potency entry in assay [1], in assay [7] and in assay [4] was “inactive” each time. For the same compound, in assay [3], the outcome was inactive.
For the compound `CN1CCN(Cc2cc(-c3ccc4[nH]c(=O)oc4c3)co2)[C@@H](c2ccc(F)cc2)C1`, the Potency in assay [1] was 4.16 µM (active); in [6], 13.2 µM (active). Further, the Potency entry in assay [7] and in assay [4] was “inactive” each time. Further, the result in assay [3] was inactive.
`CC1(C)CCC[C@]2(C)[C@H]3CC(=O)O[C@]3(C)CC[C@@H]12`: the Potency in [1] was 30.6 µM (active). For the same compound, the Potency entry in assay [2] and in assay [4] was “inactive” in each case. For the same compound, in assay [3], the call was inactive.
Regarding `CCCC(=O)OCOC(=O)C1=C(C)NC(C)=C(C(=O)OC)C1c1cccc(Cl)c1Cl` (configuration not stated), the Potency entry in assay [1], in assay [2], in [7] and in assay [4] was “inactive” in each case. Further, the outcome in [10] and in [3] was inactive.
Consider `Nc1nc(-c2ccccc2)cs1`, for which the Potency result in assay [1], in assay [6], in assay [2] and in assay [4] was “inactive” each time. Besides, the result in [3] was inactive.
Consider `O=S(=O)(O)c1ccccc1/C=C/c1ccc(-c2ccc(/C=C/c3ccccc3S(=O)(=O)O)cc2)cc1`, for which the Potency entry in [1], in assay [6], in assay [2] and in [7] was “inactive” in each case. In assay [3], the result was inactive.
Turning to `CCC(=O)C(=O)CC`, the Potency result in assay [1], in assay [5], in [6] and in [4] was “inactive” throughout. The compound was called inactive in assay [3].
Take `Nc1ccc(C(=O)O)c(O)c1`: the Potency result in assay [1], in assay [5], in assay [2] and in [4] was “inactive” throughout. Further, the result in assay [10] and in assay [3] was inactive.
As to `NC(=S)NC(N)=S`, the Potency result in assay [1], in assay [5], in assay [2], in assay [7] and in assay [4] was “inactive” in each case. Moreover, the result in assay [10] and in [3] was inactive.
For the compound `Nc1nc(N)nc(-c2cc(Cl)ccc2Cl)n1`, the Potency entry in assay [1], in assay [5] and in [2] was “inactive” throughout.
As to `CCOC(=O)Cn1cccc1-c1nc(-c2ccc(OC)cc2)c(-c2ccc(OC)cc2)s1`, the Potency entry in [1], in assay [5], in assay [2] and in assay [7] was “inactive” throughout. Besides, in assay [10], the result was inactive.
Take `C#Cc1ccc(-c2ccccc2F)cc1`: the Potency entry in [1], in assay [5], in assay [7] and in assay [4] was “inactive” in each case. Besides, the compound was classed as inactive in [3].
Take `C/C=C/C=C/COC(=O)C(C)C`: the Potency in assay [1] was 30.6 µM (active). Further, the Potency result in [6] and in [4] was “inactive” throughout. In assay [3], the result was inactive.
In the case of `C=CC(=O)OCCOC(=O)C=C`, the Potency result in assay [1], in assay [6], in [2] and in [4] was “inactive” in each case. In addition, the result in [10] and in [3] was inactive. In addition, the Potency in [7] was 61.1 µM (active).
Turning to `O=c1[nH]c2ccccc2n1CCCN1CCN(C(c2ccccc2)c2ccccc2)CC1`, the Potency in [1] is 3.35 µM (active); in assay [6], 11.9 µM (active). The outcome in assay [3] was inactive. Further, in assay [4], the Potency entry was “inactive”.
`C#CC1(O)CC[C@H]2[C@@H]3CCC4=CCCC[C@@H]4[C@H]3CC[C@@]21C` (some centres not stated): the Potency is 48.6 µM (active) and inactive in [1]; 61.1 µM (active) and 26.6 µM (active) in assay [2]. Also, the result in assay [3] was inactive. Besides, the Potency entry in assay [4] was “inactive”.
